We go through seven molecules from PubChem BioAssay.

Active and inactive are the calls of the source.

For experiment [1], the system named is PRMT1 (protein arginine N-methyltransferase 1). The experiment can be described thus: PRMT1 binders on small-molecule microarrays, primary screen, biochemical, small-molecule microarray, 635 nm fluorescence (AID 1088).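 Also: binding of Prmt1 protein to compounds spotted on small-molecule microarray slides.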 The following applies: small-molecule microarray binding, higher = more signal.
A short description of experiment [2]: yeast growth modulation, basal conditions, primary screen, YJM789 clinical isolate, OD600, 24 h (AID 1089).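 Also: growth of clinical yeast isolate S. cerevisiae YJM 789 seeded 1000 cells per well; test concentration not given here.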 The following applies: S. cerevisiae YJM789 growth, higher = more signal, called active from +8 up or from −8 down.
Experiment [3] in a line: fission yeast growth modulation, primary screen, strain 972, OD600, 24 h, no modulator (AID 1090).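 Also: basal condition with compound alone and no growth modifier present; test concentration not given here.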 To be noted: S. pombe 972 growth, higher = more signal, called active from +8 up or from −8 down.
A short description of experiment [4]: S. cerevisiae growth modulation with rapamycin, primary screen, strain BY4716, OD600, 96 h (AID 1091). Also: test concentration not given here. The following applies: higher = more signal, called active from +8 up or from −8 down.
The target of experiment [5] is Torsin-1A-interacting protein 2 (Homo sapiens) (UniProt Q8NFQ8). The experiment can be described thus: LULL1 binders on small-molecule microarray, primary screen, cell lysate, human LULL1 lysate, 635/667 nm fluorescence (AID 1092).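 Also: probe is lysate of COS7 cells overexpressing human LULL1; score merges per-feature 667 nm fluorescence with signal-to-noise.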 The following applies: hLULL1 lysate binding, 635 nm fluorescence, higher = more signal.
Sequence of Torsin-1A-interacting protein 2 (Homo sapiens) (Q8NFQ8 whole entry, looked up): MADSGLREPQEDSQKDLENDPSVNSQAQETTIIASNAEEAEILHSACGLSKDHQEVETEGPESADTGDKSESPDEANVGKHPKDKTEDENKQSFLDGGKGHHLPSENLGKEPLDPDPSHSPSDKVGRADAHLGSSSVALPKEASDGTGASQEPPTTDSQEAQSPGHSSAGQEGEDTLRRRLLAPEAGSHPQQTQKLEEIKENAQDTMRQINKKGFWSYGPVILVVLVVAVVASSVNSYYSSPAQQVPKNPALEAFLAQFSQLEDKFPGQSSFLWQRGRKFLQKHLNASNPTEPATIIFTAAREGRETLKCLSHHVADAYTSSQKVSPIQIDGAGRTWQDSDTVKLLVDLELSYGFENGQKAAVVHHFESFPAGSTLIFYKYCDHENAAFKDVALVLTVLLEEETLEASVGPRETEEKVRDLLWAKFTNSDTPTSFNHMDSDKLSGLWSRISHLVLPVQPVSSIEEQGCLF
Experiment [6] in a line: E. coli growth modulation, two-sided OD650, primary screen, E. coli filamentation project, strain DRC41, 24 h (AID 1093).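 Also: MC1000 strain lacking acrAB efflux and sulA so SOS filamentation is blocked; test concentration not given here.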 The following applies: OD650, 24 h, higher = more signal, called active from +8 up or from −8 down.
Experiment [7] in a line: small-molecule microarray binders of probe aLefty2, primary screen, biochemical, biotinylated probe, 635/667 nm fluorescence (AID 1094).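 Also: score merges spot fluorescence near 667 nm with spot signal-to-noise ratio.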 The following applies: higher = more signal.
Experiment [8] deals with Noggin (protein binding on small-molecule microarray). Briefly: Noggin binders on small-molecule microarray, primary screen, biochemical, 635/667 nm fluorescence (AID 1095).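 Also: score merges 667 nm feature fluorescence with signal to noise over triplicate slides.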 The following applies: 635 nm fluorescence, higher = more signal.
For experiment [9], the target named is Neurogenic locus notch homolog protein 3 (Homo sapiens) (UniProt Q9UM47). Briefly: NOTCH3 binders on small-molecule microarray, primary screen, biochemical, 635/667 nm fluorescence (AID 1096). To be noted: NOTCH3 binding, 635 nm fluorescence, higher = more signal.
Sequence of Neurogenic locus notch homolog protein 3 (Homo sapiens) (Q9UM47 whole entry, looked up): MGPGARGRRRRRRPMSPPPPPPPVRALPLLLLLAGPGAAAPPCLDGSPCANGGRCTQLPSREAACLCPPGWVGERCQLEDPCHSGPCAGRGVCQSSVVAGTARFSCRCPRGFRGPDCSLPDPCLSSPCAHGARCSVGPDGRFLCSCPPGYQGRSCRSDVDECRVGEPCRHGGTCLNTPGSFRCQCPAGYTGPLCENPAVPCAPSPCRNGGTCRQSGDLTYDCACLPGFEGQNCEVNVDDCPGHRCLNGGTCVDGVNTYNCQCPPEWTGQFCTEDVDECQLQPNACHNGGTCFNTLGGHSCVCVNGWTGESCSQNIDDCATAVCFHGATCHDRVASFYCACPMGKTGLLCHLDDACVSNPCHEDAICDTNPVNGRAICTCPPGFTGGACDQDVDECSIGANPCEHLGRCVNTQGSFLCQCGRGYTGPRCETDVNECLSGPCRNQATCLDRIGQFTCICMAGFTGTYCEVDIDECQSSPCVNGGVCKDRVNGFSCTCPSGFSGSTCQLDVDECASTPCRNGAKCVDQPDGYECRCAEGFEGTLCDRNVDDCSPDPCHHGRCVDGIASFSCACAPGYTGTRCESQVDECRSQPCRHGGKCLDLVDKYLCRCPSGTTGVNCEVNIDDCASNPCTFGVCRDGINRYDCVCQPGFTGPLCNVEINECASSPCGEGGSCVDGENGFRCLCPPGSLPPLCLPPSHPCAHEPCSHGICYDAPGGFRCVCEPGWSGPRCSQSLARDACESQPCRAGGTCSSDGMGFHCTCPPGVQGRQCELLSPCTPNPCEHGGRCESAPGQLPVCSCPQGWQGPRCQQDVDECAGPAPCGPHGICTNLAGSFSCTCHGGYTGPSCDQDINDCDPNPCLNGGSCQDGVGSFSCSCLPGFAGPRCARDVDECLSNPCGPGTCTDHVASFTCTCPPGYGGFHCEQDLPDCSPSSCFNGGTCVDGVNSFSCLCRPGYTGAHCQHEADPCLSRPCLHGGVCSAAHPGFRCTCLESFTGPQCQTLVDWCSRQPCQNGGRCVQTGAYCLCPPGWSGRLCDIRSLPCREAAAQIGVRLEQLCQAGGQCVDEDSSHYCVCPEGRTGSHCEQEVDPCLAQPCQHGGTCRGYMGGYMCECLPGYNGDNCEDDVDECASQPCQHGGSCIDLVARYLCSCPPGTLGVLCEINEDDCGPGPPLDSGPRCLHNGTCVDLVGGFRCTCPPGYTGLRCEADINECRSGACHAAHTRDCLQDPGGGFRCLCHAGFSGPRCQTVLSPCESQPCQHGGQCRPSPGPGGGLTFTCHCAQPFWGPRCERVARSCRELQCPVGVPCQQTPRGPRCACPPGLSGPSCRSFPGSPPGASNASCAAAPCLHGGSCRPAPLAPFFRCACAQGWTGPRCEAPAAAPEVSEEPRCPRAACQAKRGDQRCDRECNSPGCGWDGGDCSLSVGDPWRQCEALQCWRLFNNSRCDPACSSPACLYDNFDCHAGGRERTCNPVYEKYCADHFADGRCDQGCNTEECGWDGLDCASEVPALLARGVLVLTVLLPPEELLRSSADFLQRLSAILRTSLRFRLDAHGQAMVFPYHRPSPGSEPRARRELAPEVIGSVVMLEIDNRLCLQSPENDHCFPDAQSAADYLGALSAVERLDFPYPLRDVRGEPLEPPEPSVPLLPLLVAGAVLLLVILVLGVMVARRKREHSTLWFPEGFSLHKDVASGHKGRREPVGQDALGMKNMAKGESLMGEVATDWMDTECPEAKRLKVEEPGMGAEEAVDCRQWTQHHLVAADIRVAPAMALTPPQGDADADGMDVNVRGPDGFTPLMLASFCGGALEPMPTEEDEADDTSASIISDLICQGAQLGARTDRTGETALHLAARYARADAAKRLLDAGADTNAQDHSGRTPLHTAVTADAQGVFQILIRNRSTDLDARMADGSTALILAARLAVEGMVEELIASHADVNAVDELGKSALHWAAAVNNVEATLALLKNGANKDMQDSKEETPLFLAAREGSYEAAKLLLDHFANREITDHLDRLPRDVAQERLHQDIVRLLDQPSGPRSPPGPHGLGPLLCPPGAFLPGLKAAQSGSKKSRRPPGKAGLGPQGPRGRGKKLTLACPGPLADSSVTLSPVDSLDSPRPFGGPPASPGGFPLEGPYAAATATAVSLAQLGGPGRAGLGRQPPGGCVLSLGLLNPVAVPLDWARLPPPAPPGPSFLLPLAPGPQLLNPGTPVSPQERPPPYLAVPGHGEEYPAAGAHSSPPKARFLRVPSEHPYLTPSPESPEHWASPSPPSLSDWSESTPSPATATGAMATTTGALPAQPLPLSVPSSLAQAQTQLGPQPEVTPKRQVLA
The nature of experiment [10]: small-molecule microarray binders of probe aEGFR, primary screen, biochemical, biotinylated probe, 635/667 nm fluorescence (AID 1097).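 Also: probe is a biotinylated anti-EGFR antibody binding compounds printed on slides; score combines fluorescence near 667 nm and signal to noise of each spot.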 To be noted: higher = more signal.
In experiment [11] the test system is Plasmodium falciparum Sir2 (PF13_0152, Sir2A). The experiment can be described thus: pfSir2 binders on small-molecule microarrays, primary screen, biochemical, small-molecule microarray, 635 nm fluorescence (AID 1098).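 Also: score merges spot fluorescence intensity with its signal-to-noise ratio.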 The following applies: small-molecule microarray binding, fluorescence 635 nm; higher = more signal.
Experiment [12] can be described thus: small-molecule microarray binders of probe aDKK1, primary screen, biochemical, biotinylated probe, 635/667 nm fluorescence (AID 1099).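 Also: score merges 667nm spot fluorescence with signal to noise across triplicate slides; reference of the scale not given here.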 To be noted: higher = more signal.
A short description of experiment [13]: small-molecule microarray binders of probe aCHRDL2, primary screen, biochemical, biotinylated probe, 635/667 nm fluorescence (AID 1100). The following applies: higher = more signal.
Experiment [14] is described as follows: splicing luciferase reporter signal modulators, primary screen, spliceosome inhibition project, cell-based, HEK293, splice +/- reporter (AID 1101).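 Also: HEK293 cells carrying a splicing-competent luciferase reporter gene; test concentration not given here.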 The following applies: luminescence, 24 h, higher = more signal, called active from +8 up or from −8 down. On the technique in general: A reporter such as luciferase makes a cellular process visible.
For experiment [15], the target named is Fibroblast growth factor 10 (Homo sapiens) (UniProt O15520). The experiment can be described thus: FGF10 binders on small-molecule microarrays, primary screen, biochemical, small-molecule microarray, 635 nm fluorescence (AID 1102). To be noted: FGF10 binding, fluorescence 635 nm, higher = more signal.
Sequence of Fibroblast growth factor 10 (Homo sapiens) (O15520 whole entry, looked up): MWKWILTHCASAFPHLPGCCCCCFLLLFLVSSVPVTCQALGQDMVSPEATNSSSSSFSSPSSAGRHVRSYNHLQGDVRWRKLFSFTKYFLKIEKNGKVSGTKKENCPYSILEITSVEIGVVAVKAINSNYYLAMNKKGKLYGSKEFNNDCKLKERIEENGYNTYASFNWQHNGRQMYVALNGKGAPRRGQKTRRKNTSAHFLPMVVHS
Experiment [16] has as its system glycogen synthase kinase-3 (GSK3A per assay name; protocol says GSK3B). The experiment can be described thus: GSK3 binders on small-molecule microarrays, primary screen, biochemical, small-molecule microarray, 635 nm fluorescence, GSK3A (AID 1103). Also: the record names both GSK3A and GSK3B. To be noted: small-molecule microarray binding, fluorescence 635 nm; higher = more signal.
The target of experiment [17] is Epidermal growth factor receptor (Homo sapiens) (UniProt P00533). The experiment can be described thus: EGFR binders on small-molecule microarrays, primary screen, biochemical, small-molecule microarray, 635 nm fluorescence (AID 1104).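 Also: score merges 667 nm emission intensity with spot signal to noise over triplicate slides.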 To be noted: EGFR binding, higher = more signal.
Sequence of Epidermal growth factor receptor (Homo sapiens) (P00533 whole entry, looked up): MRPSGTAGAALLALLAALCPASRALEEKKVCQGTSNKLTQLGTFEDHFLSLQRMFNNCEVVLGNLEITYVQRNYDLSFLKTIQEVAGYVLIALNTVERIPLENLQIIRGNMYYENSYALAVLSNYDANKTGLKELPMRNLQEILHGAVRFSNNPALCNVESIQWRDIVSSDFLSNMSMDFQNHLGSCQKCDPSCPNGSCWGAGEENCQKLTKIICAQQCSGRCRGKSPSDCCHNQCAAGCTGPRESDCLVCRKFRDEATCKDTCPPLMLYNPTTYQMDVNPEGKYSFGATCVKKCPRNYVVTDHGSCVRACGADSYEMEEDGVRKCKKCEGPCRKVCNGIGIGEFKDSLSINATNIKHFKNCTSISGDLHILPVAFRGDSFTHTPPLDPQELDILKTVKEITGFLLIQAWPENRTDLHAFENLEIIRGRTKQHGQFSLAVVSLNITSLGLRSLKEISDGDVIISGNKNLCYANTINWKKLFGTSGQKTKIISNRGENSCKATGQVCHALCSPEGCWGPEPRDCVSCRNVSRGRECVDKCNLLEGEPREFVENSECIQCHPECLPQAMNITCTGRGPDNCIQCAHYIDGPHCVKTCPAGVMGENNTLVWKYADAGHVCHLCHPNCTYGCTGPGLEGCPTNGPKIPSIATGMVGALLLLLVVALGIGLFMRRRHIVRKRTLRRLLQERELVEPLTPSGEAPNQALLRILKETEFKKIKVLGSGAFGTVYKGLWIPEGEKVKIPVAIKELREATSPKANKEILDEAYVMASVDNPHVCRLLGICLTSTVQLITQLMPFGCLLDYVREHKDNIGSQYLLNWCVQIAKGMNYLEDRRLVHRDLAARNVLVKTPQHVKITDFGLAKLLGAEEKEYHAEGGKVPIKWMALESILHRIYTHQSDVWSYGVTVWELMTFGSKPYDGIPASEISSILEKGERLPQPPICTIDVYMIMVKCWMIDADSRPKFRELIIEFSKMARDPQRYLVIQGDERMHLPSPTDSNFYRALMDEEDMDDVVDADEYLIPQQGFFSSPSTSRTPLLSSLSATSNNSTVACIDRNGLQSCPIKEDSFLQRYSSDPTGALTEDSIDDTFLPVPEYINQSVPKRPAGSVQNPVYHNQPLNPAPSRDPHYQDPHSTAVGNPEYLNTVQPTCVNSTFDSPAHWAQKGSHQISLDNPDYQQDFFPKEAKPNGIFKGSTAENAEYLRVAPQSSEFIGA
Experiment [18] has as its target Follistatin-related protein 3 (Homo sapiens) (UniProt O95633). Briefly: FSTL3 binders on small-molecule microarrays, primary screen, biochemical, small-molecule microarray, 635 nm fluorescence (AID 1105).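 Also: score merges emission near 667 nm and signal to noise per printed spot across three slides.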 The following applies: FSTL3 binding, higher = more signal.
The target in experiment [19] is Dickkopf-related protein 1 (Homo sapiens) (UniProt O94907). The experiment can be described thus: DKK1 binders on small-molecule microarrays, primary screen, biochemical, small-molecule microarray, 635 nm fluorescence scan (AID 1106).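 Also: score merges emission near 667 nm with signal to noise over three replicate slides.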 To be noted: DKK1 binding, higher = more signal.
Sequence of Dickkopf-related protein 1 (Homo sapiens) (O94907 whole entry, looked up): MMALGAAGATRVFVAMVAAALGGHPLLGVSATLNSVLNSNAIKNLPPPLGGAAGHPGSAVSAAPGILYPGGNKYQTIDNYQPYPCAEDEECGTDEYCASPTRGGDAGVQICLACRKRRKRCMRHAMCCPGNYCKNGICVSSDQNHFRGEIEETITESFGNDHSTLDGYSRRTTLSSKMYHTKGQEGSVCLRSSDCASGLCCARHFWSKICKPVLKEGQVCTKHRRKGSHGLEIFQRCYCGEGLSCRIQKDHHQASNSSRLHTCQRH
The test system of experiment [20] is Inhibin beta A chain (activin A). Briefly: INHBA (activin A) binders on microarrays, primary screen, biochemical, small-molecule microarray, 635 nm fluorescence scan (AID 1107).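 Also: mouse activin A protein probed at 4.33 µg/mL on printed slides; score merges bound-protein fluorescence near 667 nm with spot signal-to-noise.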 To be noted: small-molecule microarray binding, higher = more signal.

Sequence of Follistatin-related protein 3 (Homo sapiens) (O95633 whole entry, looked up): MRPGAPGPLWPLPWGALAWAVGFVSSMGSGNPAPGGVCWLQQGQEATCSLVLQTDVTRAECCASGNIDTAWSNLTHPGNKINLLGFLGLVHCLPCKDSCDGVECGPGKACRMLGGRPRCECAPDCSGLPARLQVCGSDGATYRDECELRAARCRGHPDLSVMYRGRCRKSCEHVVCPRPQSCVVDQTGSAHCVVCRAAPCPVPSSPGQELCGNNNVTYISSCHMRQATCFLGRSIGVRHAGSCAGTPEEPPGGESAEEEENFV

Take `C=C[C@H](OC)[C@@H](OC(=O)Nc1ccc(SC)cc1)c1ccc(O)c(F)c1`: the composite z-score was 1.22 in [1]; 2.96 in experiment [5]; -0.0174 in experiment [7]; -0.0413 in [8]; 0.134 in experiment [9]; -0.12 in experiment [10]. The composite z-score in experiment [11] was 1.03; in experiment [12], -0.145; in [13], 0.0453; in experiment [15] it was 1.01; in [16], 0.0309; in experiment [17], -0.133. The composite z-score in experiment [18] is 0.264; in experiment [19], -0.39; in experiment [20], -0.433. Further, the z-score in experiment [2] is -1.83 (inactive); in [3] it was -1.68 (inactive); in [4], 0.887 (inactive); in [6], 1.48 (inactive); in experiment [14] it was -1.97 (inactive).

Consider `COCCOC(=O)N1C(=O)[C@@]2(c3cc(C#CCNC(N)=O)ccc31)[C@H](c1ccccc1OCCO)N1[C@H](c3ccccc3)[C@H](c3ccccc3)OC(=O)[C@H]1[C@@H]2C(=O)NC[C@H](O)c1ccccc1`, for which the composite z-score was 1.53 in experiment [1]; 3.01 in experiment [5]; -0.0977 in experiment [7]; 1.12 in experiment [8]; 1.1 in experiment [9]; -0.065 in [10]. Moreover, the composite z-score was determined as 1.08 in [11]; 0.0288 in experiment [12]; 0.352 in experiment [13]; 1.18 in experiment [15]; 0.618 in experiment [16]; 0.134 in [17]. Also, the composite z-score in experiment [18] worked out at 1; in experiment [19], 0.117; in [20], 0.203. For the same molecule, the z-score was 2.75 (inactive) in [2]; 2.09 (inactive) in experiment [3]; 6.12 (inactive) in experiment [4]; 0.589 (inactive) in experiment [6]; 0.408 (inactive) in experiment [14].

`CC(=O)Nc1ccc([C@H]2[C@H](C)CC[C@H]3C(=O)N4[C@@H](CC[C@@H](C)[C@@H]4c4ccc(NC(C)=O)cc4)C(=O)N32)cc1`: the composite z-score is 1.53 in experiment [1]; 1.63 in experiment [5]; -0.185 in experiment [7]; 0.651 in experiment [8]; 0.897 in experiment [9]; 0.107 in experiment [10]. Moreover, the composite z-score in experiment [11] is 0.75; in experiment [12], 0.368; in experiment [13], -0.286; in [15], 1; in experiment [16], 1.17; in experiment [17], 0.168. The results for the composite z-score in experiment [18], in [19] and in experiment [20] were 0.845, 0.759 and 0.213, respectively. Also, the z-score is 0.817 (inactive) in [2]; -0.789 (inactive) in [3]; -0.145 (inactive) in experiment [4]; 0.987 (inactive) in [6]; 0.209 (inactive) in [14].

Regarding `CO[C@H]1COC(=O)[C@H](C)COC(=O)[C@H](Cc2ccccc2)NC(=O)CC=C[C@H]1C`, the composite z-score was -0.0111 in experiment [1]; -0.826 in experiment [5]; 0.0128 in experiment [7]; 0.952 in experiment [8]; -0.447 in experiment [9]; -0.139 in [10]. For the same molecule, the composite z-score in experiment [11] was 1.01; in experiment [12] it was -0.345; in [13], -1.3; in [15] it was 0.245; in experiment [16], -0.232; in experiment [17], 0.843. For the same molecule, the composite z-score came out at 1.31 in experiment [18], 1.68 in experiment [19] and 1.26 in experiment [20]. Moreover, the z-score in [2] is 0.43 (inactive); in [3] it was -0.854 (inactive); in [4] it was -0.798 (inactive); in experiment [6], 0.195 (inactive); in experiment [14] it was -0.857 (inactive).

For the molecule `O=C1O[C@H](c2ccccc2)[C@H](c2ccccc2)N2[C@H]1[C@@H](C(=O)NC[C@H](O)c1ccccc1)[C@]1(C(=O)Nc3ccc(C#CC4(O)CCCCCC4)cc31)[C@H]2c1ccc(OCCO)cc1`, the composite z-score in [1] was found to be 1.32; in experiment [5], 2.72; in experiment [7], 0.159; in experiment [8], 0.423; in experiment [9], 0.868; in [10], 0.0301. In addition, the composite z-score in [11] came to 1.03; in experiment [12], 0.539; in experiment [13], 0.713; in experiment [15], 0.599; in [16], 0.563; in experiment [17], 0.0371. Further, the composite z-score in experiment [18] was 0.411; in experiment [19], 0.0407; in experiment [20] it was 0.0385. Further, the z-score in [2] is 1.93 (inactive); in [3] it was -0.538 (inactive); in [4] it was 4.16 (inactive); in experiment [6] it was 3.35 (inactive); in [14], -0.717 (inactive).

As to `Cc1ccc(N2C(=O)c3ccccc3[C@](C)(C(=O)NCC(C)C)[C@@H]2c2ccc(CO)cc2)nc1`, the composite z-score is -0.644 in [1]; -1.71 in experiment [5]; 0.456 in [7]; -1.22 in [8]; -1.62 in [9]; 0.32 in experiment [10]. In addition, the composite z-score in experiment [11] is 1.78; in [12], 0.504; in experiment [13], 0.481; in experiment [15], -0.587; in experiment [16] it was -0.856; in experiment [17] it was -0.45. For the same molecule, the composite z-score in experiment [18] is -0.775; in [19], -0.29; in [20] it was 1. In addition, the z-score in experiment [2] was 0.42 (inactive); in experiment [3] it was 0.374 (inactive); in experiment [4], 1.43 (inactive); in experiment [6], -0.277 (inactive); in experiment [14] it was -0.237 (inactive).

In the case of `COCCOC(=O)N1C(=O)[C@@]2(c3cc(C#CCCO)ccc31)[C@H](c1ccc(OCCO)cc1)N1[C@H](c3ccccc3)[C@H](c3ccccc3)OC(=O)[C@H]1[C@@H]2C(=O)NC[C@H](O)c1ccccc1`, the composite z-score in experiment [1] is 1.54; in experiment [5], 2.54; in experiment [7], -0.116; in experiment [8], 1.6; in experiment [9], 1.07; in [10], -0.0286. Also, the composite z-score is 1.3 in experiment [11]; 0.0564 in experiment [12]; -0.0641 in [13]; 1.31 in [15]; 1 in [16]; 0.776 in experiment [17]. Also, the composite z-score came out at 1.41 in experiment [18], 0.923 in experiment [19] and 0.701 in experiment [20]. In addition, the z-score in [2] was 1.99 (inactive); in experiment [3] it was 1.98 (inactive); in experiment [4], 5.45 (inactive); in experiment [6], 1.3 (inactive); in experiment [14] it was -0.6 (inactive).
